HT1080 IDH1KD tx = kills HT-1080 cells with IDH1 knockdown; HT-1080 IDH1 knockdown viability, ATP luminescence, 48 h; Potency, µM (top dose mostly 46.1 µM), for the others: at the highest dose activity, negative = toxicity, most hits filed as cytotoxic; 360,000 tested, 2% active; AID 686971;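 note: 0% = DMSO wells and -100% = cell-free medium wells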
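CellTiter-Glo luminescence after 48 h compound exposure at 37 degrees C of IDH1-knockdown HT-1080 cells in 5% FBS RPMI. %Activity scaled between DMSO wells and cell-free media wells, with curves fitted and assigned curve classes.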
SW480 rerep = induces DNA re-replication in SW480 colon adenocarcinoma cells; 340,000 tested, 1.8% active; Potency, µM (highest dose often 46.1 µM), without a hit: top-dose re-replication activation, actives largely listed as activators; SW480 DNA re-replication, Hoechst DNA content imaging, 48 h; note: % of control where 0% means no effect; nearly all actives have a fitted effect of over 55% in size
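Compounds, transferred as 23 nL by pin tool, were incubated with cells for 48 hr; DNA content per nucleus was then quantified by Hoechst staining and fluorescence plate imaging.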
HT1080-NT tox = kills 2HG-producing HT-1080-NT fibrosarcoma cells | Potency, µM (top dose mostly 46.1 µM), without a hit: at the highest dose activity, negative = less viability, hits mostly cytotoxic | HT-1080-NT fibrosarcoma viability, CellTiter-Glo ATP luminescence, 48 h | AID 686970 | 360,000 tested, 1.6% active;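 note: NT is the 2HG producing partner of a matched IDH1 knockdown line; 0% = DMSO-treated cells and -100% = media-only wells without cells; nearly all actives have a fitted effect of over 55% in size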
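Compounds were tested in concentration-response format on HT-1080-NT cells for 48 hours at 37 degrees C. Cell viability came from CellTiter-Glo luminescence; curves were classified by r2, response magnitude and activity.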
KB-3-1 cytotox = kills parental KB-3-1 adenocarcinoma cells. KB-3-1 viability, CellTiter-Glo ATP luminescence, 72 h. 400,000 tested, 1.4% active. Potency, µM (highest dose often 46.1 µM), usual class: cytotoxic; note: % is set by controls: 0 for no effect and ±100 for the full control effect; nearly all actives have a fitted effect of over 60% in size
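Viability of parental KB-3-1 cells, measured by CellTiter-Glo luminescence, followed a 72 h incubation at 37 °C with pinned compounds in phenol-red-free DMEM containing 10% FBS.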
KB-V1 cytotox = kills drug-selected multidrug resistant KB-V1 cells; Potency, µM (highest dose often 46.1 µM), usual class: cytotoxic; 400,000 tested, 3.4% active; KB-V1 MDR cells viability, CellTiter-Glo, 72 h; note: % is set by controls: 0 for no effect and ±100 for the full control effect; nearly all actives have a fitted effect of over 60% in size
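Drug-selected KB-V1 cells, grown in DMEM lacking phenol red with 10% FBS, receive compound titrations; after three days at 37 degrees C, surviving cell ATP is quantified by CellTiter-Glo luminescence and responses normalized and curve-fitted.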
MCF10A rereplic = inducers of DNA re-replication in MCF 10A breast cells; MCF 10A DNA re-replication, Hoechst nuclear intensity, 48 h; 350,000 tested, 2.9% active; Potency, µM (doses to about 46.1 µM), inactives show at the highest dose activity, positive = re-replication, usual class: activators; note: % of control where 0% means no effect; nearly all actives have a fitted effect of over 50% in size
Numbers without * were called inactive; i = inactive; ? = inconclusive; · = no result shown; [ ] = dose if it differs, or a comment. Compounds with a hit are over-represented: about 8% of the library has one in this group of screens. Calls come from the whole dose curve; as a rule, active = well fitted curve in the direction sought with a large enough effect; inconclusive = small, poorly fitted or top-dose-only effect, or another doubt; inactive = no such curve, though single readings can be large; an effect the other way counts as inactive or inconclusive. Potency is the fitted concentration of half-maximal effect.

SMILES	HT1080 IDH1KD tx	SW480 rerep	HT1080-NT tox	KB-3-1 cytotox	KB-V1 cytotox	MCF10A rereplic
O=C(CSc1nc2ccc(Nc3nc(N4CCOCC4)nc(N4CCOCC4)n3)cc2s1)Nc1ccccc1Cl	-28%	?	?	?	?	18µM*
CCN(CC)S(=O)(=O)c1cccc(C(=O)N/N=C/c2ccc([N+](=O)[O-])o2)c1	18µM*	21µM*	?	i	?	?
C=C(NC(=O)C(=C)NC(=O)c1csc(C2=N[C@@H]3c4csc(n4)[C@@H]4NC(=O)c5csc(n5)[C@@H]([C@](C)(O)[C@H](C)O)NC(=O)[C@@H]5CSC(=N5)/C(=C/C)NC(=O)[C@@H]([C@H](C)O)NC(=O)c5csc(n5)[C@]3(CC2)NC(=O)[C@@H](C)NC(=O)C(=C)NC(=O)[C@@H](C)NC(=O)[C@@H]([C@@H](C)CC)N[C@H]2C=Cc3c([C@H](C)O)cc(nc3[C@@H]2O)C(=O)O[C@H]4C)n1)C(N)=O	·	7.2µM*	·	·	·	8.1µM*
O=C(N/N=C/c1ccc([N+](=O)[O-])o1)C1CCCC1	?	26%	-23%	?	i	10%
CCS(=O)(=O)CCSc1nc2ccccc2o1	-1%	0%	-5%	i	i	9%
Cn1c(=NC(=O)C2=NNC(=O)CC2)sc2ccccc21	28%	-1%	22%	3.3µM*	1.5µM*	3%
O=C(Nc1ccc(S(=O)(=O)N2CCOCC2)cc1)c1ccc([N+](=O)[O-])cc1Cl	-1%	?	2%	i	i	?
O=C(Nc1ccc(F)cc1Cl)C1Cc2ccccc2N1C(=O)c1ccccc1 (stereo not drawn)	·	·	·	i	i	·
COCCn1c(SCC(=O)Nc2ccc(Br)cc2)nc2c([nH]c3ccccc32)c1=O	·	·	·	i	?	·
Cc1ccc(-c2nn3c(=O)cc(CN4CCN(C(=O)Nc5cc(Cl)ccc5C)CC4)nc3s2)cc1	·	·	·	i	i	·
O=c1cc(-c2ccc(O)c(O)c2)oc2ccc3ccccc3c12	-17%	?	-2%	i	18µM*	?
COc1ccc(CN2CC[C@H]3C=CC[C@@H](C(=O)Nc4ccccc4)[C@H]3C2=O)cc1OC	·	·	·	i	?	·
Cc1cccc(OCCOCCn2c(-c3ccc(Cl)cc3)nc3ccccc3c2=O)c1C	·	·	·	i	i	·
N#CC(c1cccc(Cl)c1)c1ccc2c(C(F)(F)F)cc(C(F)(F)F)nc2n1 (stereo not drawn)	?	?	9.2µM*	?	0.92µM*	?
Cc1cc(SC(C)C(=O)Nc2ncc(Cl)cc2Cl)nc2ccccc12 (stereo not drawn)	-5%	-3%	0%	i	18µM*	?
CCCN1CNc2c(c(=O)[nH]c(=S)n2CCc2cccc(OC)c2)C1	4%	·	11%	·	·	·
COc1ccccc1C(=O)Nc1ccccc1OCc1cc(=O)n2c(C)csc2n1	·	·	·	i	i	·
CCN1CCc2c(sc(NC(=O)c3ccc(S(=O)(=O)N(CC)c4ccccc4)cc3)c2C(N)=O)C1	5.8µM*	?	18µM*	?	?	12µM*
CCNc1nc(NCC)nc(N/N=C/c2ccc([N+](=O)[O-])o2)n1	-11%	?	-7%	?	21µM*	10%
CCc1ccc(NC(=O)C(CC)n2c(=O)c(-c3ccccc3NC(C)=O)nc3ccccc32)cc1 (stereo not drawn)	·	·	·	i	i	·
CC(=O)c1cccc(NC(=O)C2CCCN(c3nnc(-n4cccc4)s3)C2)c1 (stereo not drawn)	·	·	·	i	i	·
COc1cc2c(NC3CCN(C)CC3)nc(N3CCCCC3)nc2cc1OCCOCCN1CCCC1	·	·	·	?	i	·
CC(=O)/C=C/c1ccc2c(c1)S(=O)(=O)N(C1CCCC1)[C@H]2CC(C)=O	·	·	·	?	18µM*	·
Cc1cc(C)cc(NS(=O)(=O)c2ccc3[nH]cc(C(=O)NCc4ccccc4Cl)c(=O)c3c2)c1	·	·	·	?	i	·
Cc1ccc2c(c1)c(=O)c(Br)c(C)n2Cc1ccccc1	1%	1%	6%	?	18µM*	?
SMILES	HT1080 IDH1KD tx	SW480 rerep	HT1080-NT tox	KB-3-1 cytotox	KB-V1 cytotox	MCF10A rereplic
COc1ccc(NC(=O)c2sc3nc(C)c(C(=O)Nc4ccc(C)cc4C)c(-c4sccc4C)c3c2N)cc1	·	·	·	i	i	·
COc1ccc(NC(=O)C2CCCN(S(=O)(=O)c3cccc4nonc34)C2)cc1 (stereo not drawn)	?	?	?	i	?	15µM*
COc1ccc(CN2CCc3ccccc3C2)c(OC)c1	6%	12%	4%	i	i	-6%
Cc1ccc(-c2noc(CCC(=O)NCCN3CCN(Cc4ccccc4)CC3)n2)cc1	-9%	-2%	-10%	?	16µM*	6%
CCOC(=O)C1CCCN(c2nnnn2-c2ccccc2)C1 (stereo not drawn)	10%	-7%	6%	i	i	23%
COc1ccc(OC)c(Nc2cc(C(=O)NCCCN3CCOCC3)c3ccccc3n2)c1	?	8%	-30%	i	18µM*	13%
O=C(CN1C(=O)/C(=C\c2ccc(F)cc2)Oc2ccccc21)N1CCN(c2ccccn2)CC1	1%	-3%	4%	i	7.3µM*	0%
CCCc1cc(C(=O)Nc2c(C)nn(Cc3c(Cl)cccc3Cl)c2C)no1	·	·	·	i	?	·
COc1ccc(S(=O)(=O)Nc2cccc3ccc(O)cc23)cc1	5.2µM*	?	3.3µM*	15µM*	?	21µM*
Cc1ccc(N(C(=O)Cc2c[nH]c3ccccc23)C(C(=O)NC2CCCCC2)c2ccco2)cc1 (stereo not drawn)	?	?	?	?	16µM*	?
Cc1onc(-c2ccccc2Cl)c1C(=O)Nc1cccc2cccnc12	?	13%	-26%	i	12µM*	8.2µM*
CCn1cc(C(=O)NCCc2ccc(C)cc2)c(=O)c2cc(S(=O)(=O)N3CCc4ccccc4C3)ccc21	·	·	·	i	i	·
Cc1ccc(NS(=O)(=O)c2ccc(NC(=O)N3CCCC3)cc2)cc1C	·	·	·	i	i	·
COc1ccc(-c2nc(-c3cccnc3)no2)cc1OC	2%	-9%	12%	i	i	1%
COc1ccc(N=Nc2c(C)[nH]c3ccccc23)cc1	18µM*	13%	?	i	i	?
COc1cccc(CNC(=O)c2cc3c(=O)oc4ccc(C)cc4c3s2)c1	·	·	·	i	i	·
Cc1nc2c(c(C)c1CCC(=O)NCc1ccccc1)c(=O)n(C)c(=O)n2C	·	·	·	i	i	·
COC(=O)CSc1[nH]c2ccccc2c1[N+](=O)[O-]	-2%	-3%	-3%	i	i	15µM*
Nc1cc(=O)[nH]c(SCC(=O)Nc2cc(S(=O)(=O)N3CCCCCC3)ccc2Cl)n1	-3%	11%	-27%	i	i	?
C/C(=C\C(=O)c1ccc(F)cc1)Nc1ccc(N2CCOCC2)cc1	2%	0%	-3%	i	21µM*	0%

Screens (PubChem)
